PubChem BioAssay
Records with an inconclusive call do not appear. Calls of active or inactive are those of the source.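 Rule for the calls, unless noted: active = viability at or below 10% of carrier control in both of two separate runs; inconclusive = viability at or below 10% in only one of the two runs; inactive = the rest.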

What was measured:
[1] = reducers of endogenous Her2 protein level, primary screen, SKBR3 breast tumor cells, AlphaScreen, ATP viability (AID 461;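 active = Her2 level under about 52% in both replicate screens, with viability over 70% of control, limit read from the data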;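 for Her2 level: lower value means less Her2 protein in the cells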;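 for viability: percent of carrier control wells set as 100% viability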); conditions: 18-24 h, measured here: SKBR3 viability, ATP luminescence, at 10 µM
[2] = biological target: Receptor tyrosine-protein kinase erbB-2 (Homo sapiens) (UniProt P04626); test: as above; conditions: 18-24 h, at 10 µM, stronger effect = lower value
[3] = SK-BR-3 cell growth inhibitors, pilot screen, 24 h, human (AID 572); conditions: SK-BR-3 viability, CellTiter-Glo luminescence, at 10 µM, stronger effect = lower value;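 note: compound exposure lasted between 18 and 24 h rather than exactly 24 h; 100% = carrier-treated control wells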
[4] = HUVEC growth inhibition – cell-based, human, primary screen (AID 575;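 active = viability at or below 30% in both replicate assays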;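 note: 100% = median of untreated cell wells with 0.1% DMSO on each plate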); conditions: HUVEC proliferation, CellTiter-Glo luminescence, 72 h; at 10 µM; stronger effect = lower value
[5] = growth inhibitors of H69AR lung tumor, primary screen, human, duplicate replicates (AID 580;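 active = viability at or under a set limit in both replicates, limit being median viability minus 3 SD, cut at about 48% in these data, passing the limit was not always enough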;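 note: 100% = mean luminescence of untreated wells and 0% = no signal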); conditions: H69AR lung tumor cells viability, ATP luminescence, 72 h; at 10 µM; stronger effect = lower value
[6] = reversal of MRP1-mediated doxorubicin resistance, pilot screen, H69AR cells, doxorubicin co-treatment (AID 601;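 active = viability loss from added drug above about 55%, and viability with drug at most 40%, in both replicates, limit read from the data, passing the limit was not always enough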); conditions: CellTiter-Glo, 72 h, at 10 µM; for differential viability (reversal): stronger effect = higher value
[7] = 384-well plate pilot, post-Golgi transport modulator project, inhibition of yeast transport mutant growth (AID 636; in the data active = inhibition above about 31%); conditions: absorbance 615 nm, about 18 h, stronger effect = higher value
[8] = growth suppression of yeast trafficking mutant, preliminary HTS, modulators of trafficking downstream of Golgi apparatus project, 1536-format plate, OD 615 nm (AID 637; in the data active = inhibition above about 30%); conditions: yeast transport mutant growth, absorbance 615 nm, 18 h; stronger effect = higher value
[9] = OD615 S. cerevisiae growth inhibition, permissive medium, pilot counter-assay, permissive growth control for S. cerevisiae lifespan shortening project (AID 705;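 active = growth inhibition above 25% in both replicates, a cutoff set 3 SD above the mean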); conditions: OD615, 24 h, at 10 µM, stronger effect = higher value
[10] = Restrictive medium S. cerevisiae growth inhibition, OD615, pilot screen of yeast lifespan reduction project, restrictive growth control (AID 706;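 active = growth inhibition above a set limit, 3 SD over mean compound inhibition, in both replicates, cut at about 43% in these data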;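 note: modified DeaD lifespan yeast strain shifted to restrictive glucose medium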); conditions: OD615, 48 h, at 10 µM, stronger effect = higher value
[11] = viability gain of MRP-1-high H69AR cells under doxorubicin, pilot screen, MRP-1 activator project, CellTiter-Glo, duplicate (AID 807;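 active = viability increase at or above a cutoff of the median across tested compounds plus 3 SD, cut at about 8.5% in these data, passing the limit was not always enough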;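 note: compound pretreatment 18-22 h then 72 h combined with doxorubicin; 0% = doxorubicin alone and 100% = vehicle without doxorubicin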); conditions: H69AR viability with doxorubicin, CellTiter-Glo luminescence; at 10 µM; stronger effect = higher value
[12] = growth suppression of beta-catenin knockout HCT116, pilot screen, human colon tumor cells (AID 823;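 active = cell viability at or below a set limit in both duplicate runs, the limit being the all-compound median minus 4 SD, cut at about 23% in these data, passing the limit was not always enough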;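 note: 0% = wells killed by 20 µM Hyamine and 100% = untreated DMSO cell wells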); conditions: CellTiter-Glo, 60 h, at 10 µM, stronger effect = lower value
[13] = growth suppression of PTEN-deleted HCT116, pilot screen, cell-based, HCT116 clonal line, CellTiter-Glo (AID 824;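 active = viability at or below 27.92% in each of two runs, the all-compound median minus 4 SD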;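 note: 0% = 20 µM Hyamine control and 100% = vehicle cell control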); conditions: 60 h, at 10 µM, stronger effect = lower value
[14] = inhibitors of the yeast RAM network, pilot screen, dse1pr::URA3 reporter, 5-FOA selection (AID 869;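 active = inhibition over a set limit, the all-compound mean plus 3 SD, in both replicate runs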;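 note: 0% = DMSO wells with no growth and 100% = 10 µM 1-NA-PP1 with full growth; RAM network block rescues cells from 5-FOA so hits raise OD615 growth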); conditions: S. cerevisiae dse1pr::URA3 5-FOA growth, OD615, 2 d; at 10 µM; stronger effect = higher value; strain carries analog-sensitive mutant Cbk1 kinase
[15] = RAM signaling pathway blockade in yeast – S. cerevisiae, Pdr1DBD-CYC8 efflux-inhibited sensitized strain, primary screen (AID 1298;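 active = RAM network inhibition above 8.4% in each of two replicates, 3 SD over the compound average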;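 note: 0% = DMSO untreated cells without growth and 100% = 10 µM 1-NA-PP1 full growth; higher means more yeast growth rescued from 5-FOA killing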); conditions: S. cerevisiae cbk1-as DSE1-URA3 strain, 5-FOA growth OD615, 2 d; at 50 µM; stronger effect = higher value
[16] = H69AR cells + 2 uM doxorubicin, measured here: viability with 2 uM doxorubicin, stronger effect = lower value
[17] = H69AR cells, compound alone cytotoxicity

Receptor tyrosine-protein kinase erbB-2 (Homo sapiens), sequence (P04626 whole entry, looked up): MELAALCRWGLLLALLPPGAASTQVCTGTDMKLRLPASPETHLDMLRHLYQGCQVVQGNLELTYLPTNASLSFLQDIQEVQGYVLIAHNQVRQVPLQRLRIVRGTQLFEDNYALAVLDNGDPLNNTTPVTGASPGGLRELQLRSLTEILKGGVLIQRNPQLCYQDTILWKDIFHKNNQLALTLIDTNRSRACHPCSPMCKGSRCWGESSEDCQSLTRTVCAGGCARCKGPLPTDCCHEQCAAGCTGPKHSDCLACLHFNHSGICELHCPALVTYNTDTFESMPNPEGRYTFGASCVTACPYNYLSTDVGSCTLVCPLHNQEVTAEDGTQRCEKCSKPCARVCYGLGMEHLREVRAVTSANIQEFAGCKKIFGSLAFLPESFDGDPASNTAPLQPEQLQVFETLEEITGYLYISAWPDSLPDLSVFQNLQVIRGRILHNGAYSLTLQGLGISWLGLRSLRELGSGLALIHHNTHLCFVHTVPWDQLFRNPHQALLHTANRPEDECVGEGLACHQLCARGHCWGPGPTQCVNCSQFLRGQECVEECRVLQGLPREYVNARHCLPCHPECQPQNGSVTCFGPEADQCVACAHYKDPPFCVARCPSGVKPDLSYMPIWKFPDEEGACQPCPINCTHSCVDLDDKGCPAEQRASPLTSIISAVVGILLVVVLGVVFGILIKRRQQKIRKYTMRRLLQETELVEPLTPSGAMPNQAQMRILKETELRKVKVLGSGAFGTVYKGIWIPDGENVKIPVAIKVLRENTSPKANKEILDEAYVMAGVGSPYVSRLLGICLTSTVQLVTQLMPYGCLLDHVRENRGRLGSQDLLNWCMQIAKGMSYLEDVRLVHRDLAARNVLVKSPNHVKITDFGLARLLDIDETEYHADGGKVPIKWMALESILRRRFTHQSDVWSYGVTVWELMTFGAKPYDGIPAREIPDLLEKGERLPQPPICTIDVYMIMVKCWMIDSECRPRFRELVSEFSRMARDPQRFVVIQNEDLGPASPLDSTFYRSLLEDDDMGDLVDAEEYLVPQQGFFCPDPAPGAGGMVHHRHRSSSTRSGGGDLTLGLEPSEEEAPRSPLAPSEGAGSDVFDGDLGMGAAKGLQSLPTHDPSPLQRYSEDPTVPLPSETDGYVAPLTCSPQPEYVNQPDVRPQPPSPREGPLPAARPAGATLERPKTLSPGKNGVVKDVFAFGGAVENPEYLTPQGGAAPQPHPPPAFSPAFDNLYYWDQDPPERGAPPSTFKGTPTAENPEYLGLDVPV

| Structure (SMILES) | viability [1] [%] | Her2 level [2] | viability [3] | viability [4] | viability [5] | differential viability (reversal) ([6]; H69AR cells + 2 uM doxorubicin) | viability [6, 16] [%] | viability [6, 17] [%] | inhibition [7] | inhibition [8] | growth inhibition [9] | growth inhibition [10] | viability increase [11] | viability [12] | viability [13] | inhibition [14] | RAM network inhibition [15] |
| --- | --- | --- | --- | --- | --- | --- | --- | --- | --- | --- | --- | --- | --- | --- | --- | --- | --- |
| O=C(Cn1c(=O)[nH]c2ccsc2c1=O)NC1CCCCCC1 | 110 | 97% (inactive) | 110% (inactive) | 111% (inactive) | 94.3% (inactive) | -2.65% (inactive) | 97 | 94.3 | -7.16% (inactive) | 2.17% (inactive) | -6.35% (inactive) | -17.4% (inactive) | 1.49% (inactive) | 106% (inactive) | 99.2% (inactive) | 0.875% (inactive) | 0.72% (inactive) |
| O=C1c2ccccc2S(=O)(=O)N1CC(O)Cn1c2ccccc2c2ccccc21 (stereo not drawn) | 90 | 96% (inactive) | 90% (inactive) | 73.2% (inactive) | 85% (inactive) | -2.51% (inactive) | 87.6 | 85 | 99.3% (active) | 94.7% (active) | -2.73% (inactive) | 9.13% (inactive) | -1.19% (inactive) | 89.7% (inactive) | 96.3% (inactive) | 2.46% (inactive) | 0.57% (inactive) |
| Cc1cccc(OCc2nc(C#N)c(NCCN(C)C)o2)c1 | 97 | 81.5% (inactive) | 97% (inactive) | 79.7% (inactive) | 84.8% (inactive) | -2.44% (inactive) | 87.3 | 84.8 | -2.4% (inactive) | -2.46% (inactive) | -4.31% (inactive) | 1.57% (inactive) | -3.62% (inactive) | 102% (inactive) | 103% (inactive) | 0.445% (inactive) | 3.81% (inactive) |
| O=C(NC1CCN(Cc2ccccc2)CC1)C1CCN(S(=O)(=O)c2cccc3cccnc23)CC1 | 96.5 | 97.5% (inactive) | 96.5% (inactive) | 86.9% (inactive) | 102% (inactive) | 1.09% (inactive) | 101 | 102 | -0.13% (inactive) | -2.62% (inactive) | 5.75% (inactive) | 1.73% (inactive) | 1.84% (inactive) | 88.3% (inactive) | 96% (inactive) | -0.18% (inactive) | 1.59% (inactive) |
| CCOC(=O)N1CCN(C(=O)CSc2nnc(COc3ccccc3)o2)CC1 | 92.5 | 89.5% (inactive) | 92.5% (inactive) | 95.2% (inactive) | 97.2% (inactive) | 9.01% (inactive) | 88.2 | 97.2 | 2.67% (inactive) | -7.21% (inactive) | -8.08% (inactive) | 1.67% (inactive) | 1.41% (inactive) | 99.4% (inactive) | 100% (inactive) | -0.34% (inactive) | 7.1% (inactive) |
| O=C(CSc1nnc(Cn2c(=O)sc3ccccc32)n1-c1ccccc1)NCC1CCCO1 (stereo not drawn) | 80.5 | 108% (inactive) | 80.5% (inactive) | 82.3% (inactive) | 99.8% (inactive) | 12.6% (inactive) | 87.2 | 99.8 | -1.92% (inactive) | 0.83% (inactive) | -4.79% (inactive) | 10.2% (inactive) | -2.08% (inactive) | 99.1% (inactive) | 98.6% (inactive) | 1.41% (inactive) | 0.47% (inactive) |
| O=C(Nc1ccc(CN2CCOCC2)cc1)c1cc2ccccn2n1 | 100 | 103% (inactive) | 100% (inactive) | 94.4% (inactive) | 94.7% (inactive) | -0.47% (inactive) | 95.2 | 94.7 | 0.38% (inactive) | 2.5% (inactive) | -4.72% (inactive) | 7.87% (inactive) | 2.39% (inactive) | 100% (inactive) | 95% (inactive) | 0.65% (inactive) | 1.45% (inactive) |
| O=C(c1ccc(=O)[nH]c1)N(Cc1ccco1)C1(C(=O)NC2CCCC2)CCCCC1 | 102 | 99.5% (inactive) | 102% (inactive) | 102% (inactive) | 104% (inactive) | 11.9% (inactive) | 91.7 | 104 | -7.81% (inactive) | -3.17% (inactive) | 2.31% (inactive) | -5.5% (inactive) | -2% (inactive) | 98.6% (inactive) | 100% (inactive) | -0.16% (inactive) | 1.35% (inactive) |
| CC1CCN(C(=O)CSc2nc3c(cnn3-c3ccccc3)c(=O)[nH]2)CC1 | 82.5 | 92% (inactive) | 82.5% (inactive) | 72.1% (inactive) | 72% (inactive) | 7.54% (inactive) | 64.4 | 72 | -0.64% (inactive) | 1.67% (inactive) | -6.1% (inactive) | -4.26% (inactive) | -3.8% (inactive) | 98.3% (inactive) | 91.1% (inactive) | 1.47% (inactive) | 6.5% (inactive) |
| CCOc1ccccc1C(=O)Nc1nnc(CC)s1 | 94.5 | 84% (inactive) | 94.5% (inactive) | 114% (inactive) | 97% (inactive) | 8.28% (inactive) | 88.7 | 97 | -1.73% (inactive) | 3% (inactive) | -0.29% (inactive) | 12.6% (inactive) | -2.43% (inactive) | 96.3% (inactive) | 98.3% (inactive) | 0.31% (inactive) | 1.61% (inactive) |
| CCOc1ccc(OCCCCN(C)C)cc1 | 89 | 92.5% (inactive) | 89% (inactive) | 87.2% (inactive) | 88.5% (inactive) | 1.8% (inactive) | 86.7 | 88.5 | -0.64% (inactive) | 1.5% (inactive) | -10% (inactive) | 3.69% (inactive) | -0.48% (inactive) | 96.8% (inactive) | 93.5% (inactive) | 3.26% (inactive) | 6.13% (inactive) |
| O=C(c1ccc(Br)o1)N(Cc1ccccc1)c1ccccn1 | 93.5 | 102% (inactive) | 93.5% (inactive) | 99.6% (inactive) | 92.9% (inactive) | 2.17% (inactive) | 90.7 | 92.9 | 1.49% (inactive) | -0.98% (inactive) | -3.17% (inactive) | -6.46% (inactive) | -6.28% (inactive) | 94.9% (inactive) | 84% (inactive) | 1.94% (inactive) | 12% (inactive) |
| CC(=O)N1c2c(cc(Br)cc2S(=O)(=O)N2CCN(c3ccccn3)CC2)CC1C (stereo not drawn) | 80.5 | 106% (inactive) | 80.5% (inactive) | 64.9% (inactive) | 86.6% (inactive) | -3.56% (inactive) | 90.2 | 86.6 | -1.05% (inactive) | 24.6% (inactive) | 6.66% (inactive) | 1.97% (inactive) | 1.49% (inactive) | 99.1% (inactive) | 95.6% (inactive) | 0.77% (inactive) | 0.3% (inactive) |
| COCCn1c(SCC(=O)Nc2ccc3c(c2)OCCO3)nc2c(c1=O)SC(C)C2 (stereo not drawn) | 95 | 110% (inactive) | 95% (inactive) | 108% (inactive) | 84.4% (inactive) | -21.9% (inactive) | 106 | 84.4 | -1.07% (inactive) | -2% (inactive) | -6.57% (inactive) | -5.1% (inactive) | -1.19% (inactive) | 102% (inactive) | 95.8% (inactive) | 1.71% (inactive) | -0.11% (inactive) |
| COc1ccc(N2CCN(CCCNS(=O)(=O)c3c(C)noc3/C=C/N(C)C)CC2)cc1 | 99.5 | 94.5% (inactive) | 99.5% (inactive) | 83.1% (inactive) | 92.9% (inactive) | 0.17% (inactive) | 92.8 | 92.9 | -7.33% (inactive) | -4.43% (inactive) | -4.88% (inactive) | 12% (inactive) | -2.75% (inactive) | 81% (inactive) | 83.7% (inactive) | 1.67% (inactive) | 7% (inactive) |
| O=C(C1CCCN1S(=O)(=O)c1cccc2cccnc12)N1CCn2c1nc1ccccc12 (stereo not drawn) | 100 | 84.5% (inactive) | 100% (inactive) | 64.9% (inactive) | 94.1% (inactive) | 1.47% (inactive) | 92.6 | 94.1 | 0.9% (inactive) | 4.67% (inactive) | -4.09% (inactive) | 4.54% (inactive) | 0.79% (inactive) | 97.4% (inactive) | 101% (inactive) | 0.235% (inactive) | 1.58% (inactive) |
| COc1ccc(CCNC(=O)CSc2nnnn2-c2ccccc2OC)cc1OC | 91 | 99.5% (inactive) | 91% (inactive) | 102% (inactive) | 90.1% (inactive) | 0.99% (inactive) | 89.1 | 90.1 | -7.33% (inactive) | -0.5% (inactive) | -2.03% (inactive) | 2.95% (inactive) | -2.14% (inactive) | 86.9% (inactive) | 92.3% (inactive) | 1.64% (inactive) | 6.51% (inactive) |
| COC(=O)c1cc(OC)c(OC)cc1NC(=O)c1ccc(Br)o1 | 85.5 | 84% (inactive) | 85.5% (inactive) | 101% (inactive) | 87.6% (inactive) | -5.39% (inactive) | 93 | 87.6 | 0.13% (inactive) | 3% (inactive) | -14.5% (inactive) | -3.21% (inactive) | -0.2% (inactive) | 96% (inactive) | 86.1% (inactive) | 3.2% (inactive) | 4.75% (inactive) |
| COc1ccc(C2CC(c3cccc(C)c3)n3ncnc3N2)cc1 (stereo not drawn) | 87.5 | 89% (inactive) | 87.5% (inactive) | 88.8% (inactive) | 91.4% (inactive) | -5.74% (inactive) | 97.2 | 91.4 | 5.6% (inactive) | -9.02% (inactive) | 1.04% (inactive) | 5.56% (inactive) | -1.57% (inactive) | 100% (inactive) | 86.1% (inactive) | 0.22% (inactive) | -0.53% (inactive) |
